Sm TGR block = S. mansoni TGR enzyme inhibition; Q962Y6; purified TGR, DTNB reduction, TNB absorbance 405 nm; Potency, µM (highest dose often 114 µM), inactives show at the highest dose activity change, negative = inhibition, most hits filed as inhibitors; actives 3% (n = 360,000); note: % is set by controls: 0 for no effect and ±100 for the full control effect; nearly all actives have a fitted effect of over 60% in size
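TGR 20 nM + NADPH 100 uM (dispensed conc.), cpd preinc 15 min RT; start with NADPH (500 uM addition) then DTNB (15 mM addition). Kinetic TNB absorbance, 405 nm filter. Four-parameter Hill fit across titration.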
SARS PLpro yeast = inhibitors of SARS-CoV papain-like protease in yeast; S. cerevisiae expressing SARS-CoV PLpro, growth rescue; Potency, µM (doses to about 32.9 µM), inactives show at the top dose activity, positive = growth rescue, usual class: activators; actives 0.19% (n = 330,000); calls by dose curve; note: 0% is about no effect; nearly all actives have a fitted effect of over 55% in size
AmpC no deterg = AmpC beta-lactamase inhibition without detergent | actives 0.52% (n = 330,000) | P00811 | AID 485341 | Potency, µM (top dose mostly 57.1 µM), for inactives: at the top dose activity change, negative = inhibition, usual class: inhibitors | AmpC nitrocefin hydrolysis, absorbance 480 nm, 0.0001% Triton;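 note: plate controls were no compound for no effect and no enzyme for full effect; nearly all actives have a fitted effect of over 20% in size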
Target sequence (P00811 whole entry, looked up): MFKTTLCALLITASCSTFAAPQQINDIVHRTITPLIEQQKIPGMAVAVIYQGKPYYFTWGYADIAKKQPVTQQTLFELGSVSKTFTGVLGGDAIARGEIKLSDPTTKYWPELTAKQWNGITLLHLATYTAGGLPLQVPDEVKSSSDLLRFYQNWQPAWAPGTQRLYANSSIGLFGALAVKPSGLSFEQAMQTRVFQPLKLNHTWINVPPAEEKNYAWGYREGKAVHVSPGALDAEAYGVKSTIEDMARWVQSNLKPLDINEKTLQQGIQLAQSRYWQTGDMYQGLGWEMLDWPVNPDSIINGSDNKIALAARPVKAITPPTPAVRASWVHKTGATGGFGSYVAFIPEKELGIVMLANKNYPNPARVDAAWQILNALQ
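20 mM phosphate pH 7.0 + 0.01% (detergent screen) or 0.0001% Triton X-100; 5.3 nM AmpC reagent; cpd preinc 15 min RT; nitrocefin (800 uM stock) to start; A480 q20 s × 4 min; Activity was normalised to no-enzyme and no-compound control wells.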
Pf growth 48h = P. falciparum growth inhibition at 48 hours (one generation). Potency, µM (series often up to 28.7 µM), without a hit: top-dose activity change, negative = inhibition, most hits filed as inhibitors. P. falciparum luciferase growth in erythrocytes, 48 h. AID 504832. actives 5.9% (n = 310,000); note: % is set by controls: 0 for no effect and ±100 for the full control effect
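Cell-based growth assay: transgenic P. falciparum expressing firefly luciferase, cultured in red cells within RPMI 1640 containing 0.5% w/v Albumax, 24 mM bicarbonate and gentamycin. A drop in luciferase activity indicates inhibition.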
Pf growth 96h = P. falciparum growth inhibition at 96 hour, primary screen for plastid delayed-death inhibitors | Potency, µM (titrated, usually from 28.7 µM), inactives show at the highest dose activity change, negative = inhibition, actives largely listed as inhibitors | actives 6.9% (n = 320,000) | P. falciparum luciferase reporter growth, 96 h | AID 504834; note: % is set by controls: 0 for no effect and ±100 for the full control effect
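Luminescence readout: decreased luciferase signal marks inhibited growth of reporter-expressing P. falciparum in infected red cells (2% hematocrit, 0.05% parasitemia final), exposed to compound two generations (96 h, 37 C, 5% CO2).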
AmpC detergent = blocks E. coli AmpC beta-lactamase in detergent assay; actives 0.041% (n = 370,000); AmpC hydrolysis of nitrocefin, absorbance 480 nm, 0.01% Triton; Potency, µM (doses to about 114 µM), without a hit: at the highest dose activity change, negative = inhibition, hits mostly inhibitors; AID 485294; P00811;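 note: 0% = no-compound wells and -100% = no-enzyme wells; nearly all actives have a fitted effect of over 25% in size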
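AmpC (5.3 nM in the dispensed reagent) in 20 mM phosphate pH 7.0 with 0.01% (detergent screen) or 0.0001% Triton X-100 was preincubated with compounds for 15 min at room temperature. Nitrocefin was then added from an 800 uM solution, and hydrolysis was followed at 480 nm.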
The depositor's hits bear a star; ? = inconclusive; . = no result given; [ ] = dose if it differs, or a comment. Sampled rows, rich in hits. Any-hit rate of the full collection: about 12%. Unless noted, calls come from the whole dose curve; as a rule, active = well fitted curve in the direction sought with a large enough effect; inconclusive = small, poorly fitted or top-dose-only effect, or another doubt; inactive = no such curve, though single readings can be large; an effect the other way counts as inactive or inconclusive. Potency is the fitted concentration of half-maximal effect.

SMILES	Sm TGR block	SARS PLpro yeast	AmpC no deterg	Pf growth 48h	Pf growth 96h	AmpC detergent
CC1CN(S(=O)(=O)c2cccc(C(=O)NCCC3=CCCCC3)c2)CC(C)O1 (configuration not stated)	0.2%	4.4%	30.1%	?	?	-8.9%
C/C(CCc1oc2c(Br)cc(Br)cc2c1-c1ccc(C)o1)=N\O	15.8µM*	-60.5%	-46.1%	?	-8.2%	0.2%
CN(c1ccccc1)S(=O)(=O)c1cccc(NC(=O)COC(=O)C2CCCCC2)c1	-31.2%	-0.9%	3.55µM*	-5.7%	17.6%	-2.5%
N#Cc1c(N2CCN(c3ccc(F)cc3)CC2)nc(N)c2c(N)nc3c(c12)CC(=O)N3C1CC1	-31.3%	-0.6%	-13.3%	0.928µM*	2.62µM*	3.3%
CC1CCN(C(=O)Cn2c(SCC(=O)Nc3ccc(F)cc3)nc3ccccc32)CC1	0.0%	.	.	.	.	1.1%
COC(=O)c1cc(NC(C)=O)ccc1N1CCOCC1	.	1.6%	2.7%	24.0%	439.3%	-4.3%
CC(C)(Cc1c[nH]c2ccccc12)NCC(O)COc1ccccc1C#N (configuration not stated)	.	.	.	16.9µM*	7.57µM*	.
CN1C2C=C3C(C#N)=C(N)C(C#N)(C#N)[C@H](c4c(F)cccc4F)[C@H]3C1CC2 (some centres not stated)	3.2%	1.5%	-21.1%	?	?	0.6%
CCOC(=O)c1c(-c2ccc(OC)cc2)oc2ccc(OCc3ccccc3C)cc12	4.5%	.	.	.	.	10.5%
CC(C)(C)OC(=O)C[C@@H]1C/C=C\C[C@@H](CC(=O)N[C@@H](CO)Cc2ccccc2)C(=O)N2CCC[C@@H]2COC1=O	.	-6.4%	280.3%	.	.	.
O=c1n(S(=O)(=O)c2cccc3cccnc23)c2ccccc2n1S(=O)(=O)c1cccc2cccnc12	0.2%	-2.7%	-20.1%	.	6.57µM*	?
COc1ccc(OC)c(S(=O)(=O)N(C)CC(=O)Nc2cc(Cl)ccc2OC)c1	-25.9%	-13.7%	-0.7%	9.28µM*	7.38µM*	?
c1coc(CNCc2cccs2)c1	6.0%	14.4%	-11.2%	23.0%	9.28µM*	-1.6%
CCN1CCN(C(c2ccccc2)c2sc3nc(C)nn3c2O)CC1 (configuration not stated)	8.9%	8.0%	-16.3%	7.8%	34.3%	7.8%
O=C(c1coc(=O)c(Br)c1)N1CCCc2ccccc21	22.4µM*	2.2%	-8.3%	13.5%	?	?
Cc1ccc(S(=O)(=O)NC2CCCC2)cc1C	-6.9%	-6.5%	-4.8%	.	0.0%	-1.4%
CCOC(=O)C1=C(C)NC(SCC(=O)Nc2nc(C)cs2)=C(C#N)C1c1cccs1 (configuration not stated)	-3.4%	-23.8%	-22.3%	2.08µM*	?	-4.9%
C/C(Cn1nnc([N+](=O)[O-])n1)=N\NC(=O)c1ccccc1Cl	-23.6%	10.9%	-43.6%	7.38µM*	9.28µM*	12.5%
Cc1ccc(-c2nnc(SCC(=O)N(C)C)nc2-c2ccc(C)cc2)cc1	2.2%	-2.5%	116.5%	?	?	-12.7%
COc1cc(/C=C2/CCCC(C(=O)C(F)(F)F)=C2O)ccc1O	35.5µM*	2.0%	-24.8%	11.6%	32.0%	4.0%
Cc1cc(NC(=O)c2ccccc2)n(-c2ccccc2)n1	14.8%	-0.1%	-2.6%	-6.1%	1.85µM*	2.4%
COc1ccc(CCNC(=O)CCc2c(C)nc3c(c(C)nn3-c3ccc(C)cc3)c2C)c(OC)c1	-9.9%	.	.	.	.	-3.7%
CCCCOc1ccc(C(=O)NCC2(c3ccc(OC)cc3)CCOCC2)cc1	-0.2%	2.5%	97.5%	-19.8%	-20.4%	-4.4%
CCOC(=O)N1CCC(N2CC34C=CC(O3)C(C(=O)Nc3ccc(F)cc3)C4C2=O)CC1 (configuration not stated)	-3.1%	-4.6%	2.2%	.	14.7µM*	?
CSc1nnc(-c2sc3cc(C(F)(F)F)cnc3c2-c2ccccc2)n1C	-9.8%	-8.9%	107.2%	.	6.57µM*	-0.5%
SMILES	Sm TGR block	SARS PLpro yeast	AmpC no deterg	Pf growth 48h	Pf growth 96h	AmpC detergent
Cc1ccccc1N=Nc1ccc(O)c2ncccc12	-1.6%	3.55µM*	-19.5%	0.37µM*	?	-7.8%
O=C(c1cccc(N2C(=O)C3CC=CCC3C2=O)c1)N1CCCCCC1 (configuration not stated)	0.6%	7.9%	-6.7%	4.8%	0.165µM*	-7.2%
CC(=O)c1cc(-c2ccccc2)n(CC(=O)NC(C)(C)C)c1C	-11.8%	1.2%	-0.2%	-0.4%	13.1µM*	-6.6%
CCOC(=O)C1(Cc2ccccc2C(F)(F)F)CCN(C2CCN(C(C)=O)CC2)CC1	-6.4%	0.5%	70.2%	9.28µM*	?	-2.9%
COc1cccc(C(=O)Nc2ccccc2OCc2cc(=O)n3cc(C)ccc3n2)c1	-3.2%	.	.	.	.	2.5%
CCOC(C[n+]1c(-c2ccccc2)cc(C)cc1-c1ccccc1)OCC	1.1%	-4.2%	-2.7%	1.47µM*	1.47µM*	-10.3%
C[C@@H]1C=C(C(=O)N2CCOCC2)O[C@H](OCc2ccc(CO)cc2)C1	-7.3%	-0.2%	2.4%	-3.6%	63.2%	-7.4%
O=C1CCC/C1=C\c1ccccc1	44.7µM*	-2.5%	-18.5%[11.4 µM]	0.2%	18.1%	-13.8%
CC(=O)OCC1=C(C(=O)O)N2C(=O)C(NC(=O)Cc3ccccc3)C2SC1 (configuration not stated)	.	.	.	-11.3%	?	.
CCCCCNC(=O)CCn1c(=O)[nH]c2ccccc2c1=O	-3.9%	.	.	.	.	4.4%
CN1C(=O)C(O)(CC(=O)/C=C/c2ccco2)c2ccccc21 (configuration not stated)	.	0.4%	-24.9%	-4.2%	37.5%	-1.5%
COc1ccc(N(CC(=O)Nc2ccccc2C(=O)N2CCOCC2)S(=O)(=O)c2ccc(F)cc2)cc1	10.3%	15.1%	59.0%	-1.2%	10.4µM*	3.5%

Screening data as filed in PubChem BioAssay.
